# From publication PMC4336329 (PLoS ONE, 2015)
# The whole screen tested about 310,000 compounds, of which about 14,000 (4.5%) showed an effect of 50% or more. The effect is printed as a negative number. This excerpt belongs to a sample that is enriched for strong results.
# Biological target: human ether-à-go-go-related gene (hERG) potassium channel (human, UniProt Q12809)
# Assay: primary screen, population patch clamp on CHO cells stably expressing hERG; higher = less effect of the substance
# 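Further: peak tail current of the secondary pulse compared with the same well before compound.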
# human ether-à-go-go-related gene (hERG) potassium channel, sequence (Q12809 whole entry, looked up): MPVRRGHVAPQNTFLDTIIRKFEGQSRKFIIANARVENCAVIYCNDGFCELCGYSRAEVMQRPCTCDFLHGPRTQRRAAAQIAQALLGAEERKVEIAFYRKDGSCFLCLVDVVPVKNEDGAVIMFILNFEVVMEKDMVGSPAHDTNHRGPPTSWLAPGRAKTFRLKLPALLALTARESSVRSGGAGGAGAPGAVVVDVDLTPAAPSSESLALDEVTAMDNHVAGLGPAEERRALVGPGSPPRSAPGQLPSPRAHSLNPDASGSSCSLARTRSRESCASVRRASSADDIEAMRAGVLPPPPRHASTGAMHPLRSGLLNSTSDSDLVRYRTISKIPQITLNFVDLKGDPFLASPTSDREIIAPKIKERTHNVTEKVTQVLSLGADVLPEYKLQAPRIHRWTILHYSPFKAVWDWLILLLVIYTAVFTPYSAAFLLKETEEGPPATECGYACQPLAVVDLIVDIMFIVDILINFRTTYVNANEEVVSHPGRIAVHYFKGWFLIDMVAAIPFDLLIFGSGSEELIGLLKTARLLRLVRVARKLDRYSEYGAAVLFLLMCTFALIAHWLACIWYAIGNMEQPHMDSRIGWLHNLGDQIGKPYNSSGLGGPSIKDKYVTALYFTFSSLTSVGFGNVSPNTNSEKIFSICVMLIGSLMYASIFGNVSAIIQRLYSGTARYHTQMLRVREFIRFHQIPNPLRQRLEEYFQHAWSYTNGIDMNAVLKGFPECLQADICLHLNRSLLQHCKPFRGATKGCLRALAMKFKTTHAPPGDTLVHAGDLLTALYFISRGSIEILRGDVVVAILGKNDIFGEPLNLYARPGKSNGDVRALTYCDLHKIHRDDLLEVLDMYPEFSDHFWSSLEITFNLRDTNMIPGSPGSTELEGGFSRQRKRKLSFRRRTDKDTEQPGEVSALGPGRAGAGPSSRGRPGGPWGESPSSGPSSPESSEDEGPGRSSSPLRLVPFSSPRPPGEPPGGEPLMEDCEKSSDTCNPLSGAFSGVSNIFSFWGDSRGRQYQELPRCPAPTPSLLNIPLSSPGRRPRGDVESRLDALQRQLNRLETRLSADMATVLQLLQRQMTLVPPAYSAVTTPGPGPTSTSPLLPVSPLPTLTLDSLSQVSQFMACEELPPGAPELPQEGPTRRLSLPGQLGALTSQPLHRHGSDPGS
row,Structure (SMILES),"hERG current change (%, negative = inhibition) at 10uM [%]"
1,CC1CCN(CCCNC(=O)c2ccc(CSCc3cccc(Cl)c3)o2)CC1,-74.8
2,CCOc1cc2c(C#N)c(N3CCNCC3)nc(N)c2c(N)n1,5.41
3,COC(=O)[C@@]12CCCN1[C@H](c1ccc(-c3ccc(OC)cc3)c(OC)c1)[C@@H]1C(=O)N(C)C(=O)[C@@H]12.O=C(O)C(F)(F)F,-9.37
4,N#Cc1ccccc1S(=O)(=O)N1CCN(CC(=O)NCC2(N3CCOCC3)CCCCC2)CC1,-27.3
5,O=C(c1cc(F)ccc1F)C1CCCN(Cc2cccn2-c2ccccn2)C1 (stereo not drawn),-77.9
6,Cc1oc(-c2ccc(Cl)cc2)nc1CN1CCCC(C(=O)NCc2ccccn2)C1 (stereo not drawn),-67.8
7,Cc1cc([N+](=O)[O-])nn1CC(=O)Nc1cnc2ccccc2c1,-81.1
8,COc1ccc(-c2csc(N(CCCN(C)C)C(=O)c3cccs3)n2)cc1.Cl,-73.9
9,CCOc1cccc2sc(N3CCN(C(=O)c4ccc5ncsc5c4)CC3)nc12,2.18
10,N=c1c(S(=O)(=O)c2ccc(Br)cc2)cc2c(=O)n3ccccc3nc2n1C1CCCCC1,22.8
11,CC1CN(S(=O)(=O)c2cccc(C(=O)NCCCn3ccnc3)c2)CC(C)O1.Cl (stereo not drawn),6.18
12,COc1ccc(OCCCN2CCCC(C)C2)cc1 (stereo not drawn),-32
13,O=C(CSc1ccc2nnc(-c3ccccn3)n2n1)N1CCOCC1,-24.5
14,CCN1CCN(CCNC(=O)Nc2ccc([N+](=O)[O-])cc2)CC1,-12.2
15,Cc1ccc(NC(=O)COc2ccccc2CNC(C)(C)CC(C)(C)C)cc1,-22.7
16,CN=C(NC(=O)Nc1c(C)cccc1C)NC(=O)Nc1c(C)cccc1C,3.97
17,CCN1CCN(CCCNC(=O)c2cc3c(=O)oc4ccc(C)cc4c3s2)CC1,-19.1
18,CCN(CC)S(=O)(=O)c1ccc(OC)c(NC(=O)Cn2cnc3c2c(=O)n(C)c(=O)n3C)c1,-41.3
19,CC(=O)c1ccc(NS(=O)(=O)c2c(C)cc(C)cc2C)cc1,17.9
20,COCC(=O)Nc1ccc(C(C)C)cc1,-1.68
21,N#Cc1ccc(NC(=O)COC(=O)CCNS(=O)(=O)c2ccccc2)cc1,-34.4
22,COC(=O)CNC(=O)CNC(=O)c1nn(-c2ccc(OC)c(OC)c2)c(=O)c2ccccc12,18.1

row,Structure (SMILES),"hERG current change (%, negative = inhibition) at 10uM [%]"
1,Cc1cc(C)c2c(CCl)cc(=O)oc2c1,-1.06
2,CCCOc1ccc(N2C(=O)CC(N(CCc3ccc(OC)cc3)C(=O)c3ccccc3)C2=O)cc1 (stereo not drawn),-10.6
3,O=C(c1cc2ccccc2o1)N1CCN(c2cccc(C(F)(F)F)c2)CC1,3.21
4,O=C(OCC(=O)N1CCCC1)c1ccc(NS(=O)(=O)c2cccs2)cc1O,17.1
5,COCCN(Cc1cc2c(C)cc(C)cc2nc1Cl)C(=O)c1ccccc1F,44.3
6,C=CCn1c(SCCCCCC)nc(O)cc1=O,-4
7,O=C(CNC(=O)/C(=C\c1ccc(F)cc1)NC(=O)c1ccccc1)OCc1ccccc1,-80.7
8,O=C(CN1C(=O)S/C(=C\c2ccccc2)C1=O)NCCCn1ccnc1,-23.4
9,COCCOC1CCN(Cc2cn(Cc3ccccc3)nc2-c2cc3ccccc3o2)CC1,-67
10,NC(=O)c1cccnc1Nc1ccccc1F,0.0995
11,COc1ccc(-c2csc(N(CC3CCCO3)C(=O)c3cccs3)n2)cc1 (stereo not drawn),-11.4
12,CN1CCC(OC(=O)Cc2ccccc2)CC1.Cl,5.22
13,OCCC1CN(Cc2cccn2-c2ncccn2)CCN1C1CCCC1 (stereo not drawn),-6.11
14,CCOc1ccccc1NC(=O)CSc1ccc(-c2ccco2)nn1,-16.6
15,Cn1c(CNC(=O)c2ccccc2F)nnc1SCC(=O)N1CCN(c2ccccc2)CC1,-8.2
16,CC(C)c1ccc(NC(=O)[C@@H](C)NC(=O)[C@@H]2Cc3ccccc3CN2)cc1,-29.2
17,NC(=O)CSc1nnnn1-c1ccccc1Cl,6.07
18,CSc1ccccc1C(=O)C1CCCN(Cc2ccccn2)C1 (stereo not drawn),-12.6
19,COc1ccc(CCn2c(=O)[nH]c3cc(C(=O)NCCCN4CCOCC4)ccc3c2=O)cc1OC,28.6
20,COCCNC(=O)c1c(N)n(Cc2ccco2)c2nc3ccccc3nc12,-6.12
21,COCCCNC(=S)Nc1ccc(OC(F)F)cc1C,7.74
22,O=C(OCC1OC(n2cc(Br)c(=O)[nH]c2=O)C(Br)C1O)c1ccccc1 (stereo not drawn),8.3

row,Structure (SMILES),"hERG current change (%, negative = inhibition) at 10uM [%]"
1,Cc1ccc(Cn2c(SCCN3CCCCC3)nc3c2c(=O)n(C)c(=O)n3C)cc1,-75.4
2,Cc1cc(NC(=O)C2CCCN(S(=O)(=O)c3c(C)noc3C)C2)no1 (stereo not drawn),-0.534
3,COc1cccc2sc(N(CCN(C)C)C(=O)/C=C/c3cccs3)nc12.Cl,-41.5
4,CN1CCN(NC(=O)c2ccc(S(=O)(=O)N3CC4(C)CC3CC(C)(C)C4)cc2)CC1.Cl (stereo not drawn),-2.07
5,CCOC(=O)/C(C#N)=C/N1CCOCC1,-1.97
6,CCCSc1nnc(NC(=O)c2ccco2)s1,2.42
7,C=CCNC(=S)/N=c1/ccccn1C,-5.42
8,COc1cccc(/C=N/NC(=O)c2cc(-c3cccn3C)n[nH]2)c1,-61.1
9,CC(=O)Nc1ccc(S(=O)(=O)N(CC(=O)O)Cc2ccccc2)cc1,-12.6
10,CCC1Oc2ccc(C)cc2N(CC(=O)N2CCOCC2)C1=O (stereo not drawn),4.58
11,O=C(CN1CCOCC1)Nc1cccc(C(=O)Nc2cccc(C(F)(F)F)c2)c1,-40.1
12,Cc1ccc(Cl)cc1NC(=S)N(CCN(C)C)Cc1cccs1,-0.292
13,COc1cc(/C=N/NC(=O)c2nnn(-c3nonc3N)c2C(C)C)ccc1O,-2.72
14,CCCCCNC(=O)c1cccc(S(=O)(=O)N2CC3(C)CC2CC(C)(C)C3)c1 (stereo not drawn),-1.24
15,COc1ccc(OC)c(CN2CCN(CCc3ccccc3)C(CCO)C2)c1 (stereo not drawn),-60.6
16,Cc1ccc(-c2cc(C(=O)NCCCN3CCOCC3)no2)cc1,-30.8
17,CCOc1ccccc1C(=O)NC1CCN(Cc2ccccc2)CC1,-46.6
18,CN1C(=O)C(C)(C)c2cc(S(=O)(=O)N3CCN(c4ccccc4F)CC3)ccc21,-3.03
19,N#CC1=C(N)NC(SCC(=O)Nc2ccc(Br)cc2)=C(C#N)C12CCCCC2,13.4
20,CCc1cccc2c(C(=O)CCl)c[nH]c12,-14.3
21,O=C(CCCn1c(=O)[nH]c2cc(Cl)ccc2c1=O)NCCCN1CCN(c2ccc(F)cc2)CC1,-64.9
22,COc1ccc(Cn2cc3c(-c4ccc(F)cc4)nnc-3c3cc(OC)c(OC)cc32)cc1,-88.2

row,Structure (SMILES),"hERG current change (%, negative = inhibition) at 10uM [%]"
1,COc1ccc(OC2CCN(S(=O)(=O)c3ccc(C(C)=O)cc3)CC2)cc1,-19.7
2,CCOC(=O)c1c(NC(=O)COC(=O)c2ccc([N+](=O)[O-])cc2)sc(C(=O)N(C)C)c1C,-8.65
3,Cc1ccc(NC(=O)Cn2c(/C=C/c3ccccc3)nc3ccccc32)cc1C,-0.723
4,O=C1/C(=C/c2ccncc2)N2CCC1CC2,2.32
5,Cc1ccc(C(=O)Nc2cccc(NC(=O)c3ccc(C)cc3)n2)cc1,2.01
6,Cc1c(Br)c([N+](=O)[O-])nn1CC(=O)N1CCN(C23CC4CC(CC(C4)C2)C3)CC1,-38.1
7,O=C(CSc1nnc(-c2cccnc2)n1Cc1ccco1)N1c2ccccc2Sc2ccccc21,-33.7
8,COc1ccc(OC)c(COC(=O)c2cc([N+](=O)[O-])ccc2N2CCOCC2)c1,-18
9,c1ccc(-c2nc(NCc3ccco3)c3ccccc3n2)nc1,-62.9
10,O=C(CS(=O)(=O)c1ccccc1)Nc1nc(-c2ccccc2)cs1,-51.9
11,CS(=O)(=O)O.NC(=Nc1ccccc1)NC(=O)c1nc(Cl)c(N)nc1N,-50
12,CSc1ccc(C(=S)N2CCN(Cc3ccccc3)CC2)cc1,-50.4
13,O=C(CCCOc1ccc(Cl)cc1Cl)N1CCc2ccccc2C1,12
14,CC(=O)Nc1ccccc1NC(=O)c1ccc(C)cc1C,23.7
15,O=C(NC(=S)N1CCN(c2ccc(Cl)cc2[N+](=O)[O-])CC1)c1cccs1,-30
16,COC(=O)CN1C(=O)[C@@H]2[C@H](C1=O)[C@@H]1CC(C(=O)OC)=C[C@@H](C(=O)OC)[C@@H]3C1=C(C(=O)[C@@]3(C)NC(=O)c1ccccc1)[C@@H]2C,-2.29
17,Cc1cc(Cl)ccc1OCC(=O)N1C(C)CCCC1C (stereo not drawn),-6.46
18,Cc1ccc2c(c1)nc(NCCCO)n2C,-3.54
19,O=C(Nc1ccc(C(=O)N2CCOCC2)cc1)c1cccs1,19.7
20,O=[N+]([O-])c1ccc(CSc2ccc(S(=O)(=O)N3CCCC3)cn2)cc1,-32.6
21,Cl.c1ccc(C(c2nnnn2Cc2ccco2)N2CCN(C3CCCC3)CC2)cc1 (stereo not drawn),-53.5
